# Screening results from PubChem.
# In the library only some 1.4% were active in any assay of this set; here they are far more common.
# Vaccinia Venus: qHTS for Stage-Specific Inhibitors of Vaccinia Orthopoxvirus: Venus Reporter Primary qHTS | Vaccinia virus Venus reporter expression, fluorescence | Potency, µM (titrated, usually from 36.5 µM), for inactives: at the highest dose activity change, negative = inhibition, actives largely listed as inhibitors | actives 0.46% (n = 330,000) | AID 720580, 2013; calls by dose curve; tested in A549 cells; further: potency means the concentration at half of the fitted maximal effect; on the % scale 0 is the no-effect control and ±100 the full control effect; nearly all actives have a fitted effect of over 30% in size
# AMA1 RON2 block: qHTS for Inhibitors of AMA1-RON; Towards Development of Antimalarial Drug Lead: Primary Screen. AlphaScreen AMA1-biotinylated RON2 peptide binding. actives 0.2% (n = 360,000). Potency, µM (titrated, usually from 58.2 µM), without a hit: at the top dose activity change, negative = inhibition, hits mostly inhibitors;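 further: potency means the concentration at half of the fitted maximal effect; 0% = vehicle wells and -100% = peptide control; nearly all actives have a fitted effect of over 45% in size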
#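 AMA1 (3D7) with his tag at 25 nM final met compounds first, then biotinylated RON2 peptide at 25 nM; detection used donor plus acceptor beads, 10 µg/mL apiece, read by AlphaScreen after 30 min at room temperature.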
# Vaccinia mCherry: qHTS for Stage-Specific Inhibitors of Vaccinia Orthopoxvirus: mCherry Reporter Primary qHTS. Vaccinia virus mCherry reporter infection, fluorescence. Potency, µM (top dose mostly 36.5 µM), inactives show at the highest dose activity change, negative = inhibition, hits mostly inhibitors. actives 0.63% (n = 310,000); calls by dose curve; tested in A549 cells; further: potency means the concentration at half of the fitted maximal effect; on the % scale 0 is the no-effect control and ±100 the full control effect; nearly all actives have a fitted effect of over 35% in size
# AmpC no deterg: qHTS Inhibitors of AmpC Beta-Lactamase (assay without detergent); AID 485341, 2010; P00811; Potency, µM (highest dose often 57.1 µM), without a hit: at the highest dose activity change, negative = inhibition, most hits filed as inhibitors; AmpC nitrocefin hydrolysis, absorbance 480 nm, 0.0001% Triton; actives 0.52% (n = 330,000);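 further: potency means the concentration at half of the fitted maximal effect; plate controls were no compound for no effect and no enzyme for full effect; nearly all actives have a fitted effect of over 20% in size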
# Target sequence (P00811 whole entry, looked up): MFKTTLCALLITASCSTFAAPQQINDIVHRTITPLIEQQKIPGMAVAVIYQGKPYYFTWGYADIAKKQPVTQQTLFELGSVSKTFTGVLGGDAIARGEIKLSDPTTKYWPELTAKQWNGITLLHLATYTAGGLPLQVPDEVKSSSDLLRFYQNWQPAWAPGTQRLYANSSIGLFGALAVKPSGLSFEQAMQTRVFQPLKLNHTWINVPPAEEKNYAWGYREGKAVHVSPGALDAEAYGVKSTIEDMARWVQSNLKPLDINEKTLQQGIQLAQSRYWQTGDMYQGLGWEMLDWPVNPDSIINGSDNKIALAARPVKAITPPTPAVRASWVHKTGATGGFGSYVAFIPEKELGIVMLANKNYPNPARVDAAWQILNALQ
#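 20 mM phosphate pH 7.0 + 0.01% (detergent screen) or 0.0001% Triton X-100; 5.3 nM AmpC reagent; cpd preinc 15 min RT; nitrocefin (800 uM stock) to start; A480 q20 s × 4 min; Activity was normalised to no-enzyme and no-compound control wells.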
# SARS PLpro yeast-1: qHTS of Yeast-based Assay for SARS-CoV PLP; AID 485353, 2010; S. cerevisiae expressing SARS-CoV PLpro, growth rescue; actives 0.19% (n = 330,000); Potency, µM (doses to about 32.9 µM), without a hit: at the top dose activity, positive = growth rescue, hits mostly activators; calls by dose curve; further: potency means the concentration at half of the fitted maximal effect; 0% is about no effect; nearly all actives have a fitted effect of over 55% in size
# AmpC inh detg: qHTS Inhibitors of AmpC Beta-Lactamase (assay with detergent) | P00811 | AmpC hydrolysis of nitrocefin, absorbance 480 nm, 0.01% Triton | Potency, µM (series often up to 114 µM), inactives show at the top dose activity change, negative = inhibition, actives largely listed as inhibitors | actives 0.041% (n = 370,000) | AID 485294, 2010;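 further: potency means the concentration at half of the fitted maximal effect; 0% = no-compound wells and -100% = no-enzyme wells; nearly all actives have a fitted effect of over 25% in size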
#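 AmpC (5.3 nM in the dispensed reagent) in 20 mM phosphate pH 7.0 with 0.01% (detergent screen) or 0.0001% Triton X-100 was preincubated with compounds for 15 min at room temperature. Nitrocefin was then added from an 800 uM solution, and hydrolysis was followed at 480 nm.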
# SARS PLpro yeast-2: qHTS of Yeast-based Assay for SARS-CoV PLP: Hit Validation. shares compounds with SARS PLpro yeast-1. yeast expressing SARS-CoV PLpro, growth phenotype rescue. calls only. actives 19% (n = 1,000); call rule not given here
# * hit, by the source's call; i = inactive; ? = inconclusive; . = no result given; + = active, no number; [ ] = dose if it differs, or a comment. Unless noted, the call rests on the fitted dose curve; in most records, active means well fitted curve in the direction sought with a large enough effect; inconclusive means small, poorly fitted or top-dose-only effect, or another doubt; inactive means no such curve, though single readings can be large; an effect the other way counts as inactive or inconclusive.
SMILES,Vaccinia Venus,AMA1 RON2 block,Vaccinia mCherry,AmpC no deterg,SARS PLpro yeast-1,AmpC inh detg,SARS PLpro yeast-2
COc1cc(-c2nnc(SCc3cc(=O)oc4cc(O)c(O)cc34)o2)cc(OC)c1OC,.,?,.,?,6.31µM*,-4.3%,i
O=C(Nc1cccc(C(F)(F)F)c1)c1cc(-c2ccc(Cl)cc2)on1,5.8%,.,-4.3%,.,.,20.8%,.
Cc1ccc2c(c1)-c1c(cnn1CC(=O)NC(C)CCc1ccco1)CO2 (stereo not drawn),9.0%,-3.1%,i,11.1%,-3.0%,?,.
C=CCNc1nc(C(=O)OCC(=O)c2ccc(Cl)cc2)cs1,3.7%,19.8%,-13.5%,-42.8%,-0.8%,-10.6%,.
CCOC(=O)c1ccc(NC(=O)c2cc3c(n(-c4ccc(C)cc4)c2=O)CC(C)(C)CC3=O)cc1,-6.7%,.,-0.8%,.,.,-7.4%,.
CCOC(=O)C(CC)/C(C)=N\NC(=O)c1ccccc1O (stereo not drawn),?,-22.3%,?,-13.4%,6.31µM*,-7.6%,i
Cc1ccc(C)c(CN2C(=O)c3ccccc3S(=O)c3ccc(C(=O)NCCc4ccc(Cl)cc4)cc32)c1 (stereo not drawn),-16.4%,.,-18.7%,.,.,0.2%,.
Cc1cnc(C)c(Nc2nc(C(N)Cc3ccccc3)cs2)n1 (stereo not drawn),-10.2%,57.1%,-7.3%,.,.,.,.
COc1cccc(CN(C)C(=O)c2cnn(-c3ncc4c(n3)-c3ccccc3CCC4)c2C)c1,-28.2%,.,?,.,.,.,.
CC1CC(C)(C)NC(=S)N1CC(=O)N(C)Cc1ccccc1 (stereo not drawn),-5.9%,1.3%,-12.0%,-15.9%,?,-4.3%,i
COCC1CCCN(Cc2ccc3c(c2)CN(C(=O)c2sc(C)nc2C)CCO3)C1 (stereo not drawn),8.8%,.,0.2%,.,.,.,.
COc1ccc(C(=O)CC(=O)C(=O)Nc2cc(Cl)c(OC)cc2OC)cc1,.,34.0%,.,-31.1%,?,2.0%,+
COC(=O)c1c(OCCN2CCCCC2)cc(=O)n2c1CCN(Cc1cccc3nccnc13)CC2,-14.9%,.,i,.,.,.,.
CC(C)CC(N)c1csc(NC(=O)NCCc2ccccc2)n1 (stereo not drawn),-13.4%,73.3%,18.7%,.,.,.,.
Cc1c(C=O)ccc(N(C)C)c1C,-8.7%,.,37.7%,.,.,.,.
Oc1cccc(C(Nc2nccs2)c2ccc3cccnc3c2O)c1 (stereo not drawn),?,-27.5%,15.8µM*,-41.8%,0.447µM*,8.5%,+
O=[N+]([O-])c1ccc(C(c2ccc([N+](=O)[O-])cc2)c2ccc([N+](=O)[O-])cc2)cc1,-28.8%,?,?,.,.,.,.
Cc1nnc(SCC(=O)NNC(=O)C(C)C)[nH]c1=O,-12.8%,7.8%[2.32 µM],-17.2%,-9.9%,22.4µM*,-13.8%,i
COc1cccc(/C=N/NC(=O)c2c(C)nc3ccc(Br)cn23)c1O,.,?,.,-18.3%,?,3.6%,i
O=C(Cc1cc(=O)[nH]c(=O)[nH]1)N1CCN(C(=O)c2ccco2)CC1,-7.3%,6.7%,?,-11.9%,1.78µM*,8.9%,i
CCOC(=O)c1c(C)[nH]c(C)c1S(=O)(=O)NCC(=O)Nc1cccc(SC)c1,1.7%,.,-8.4%,.,.,2.9%,.
CCC1C(=O)NCCN1Cc1ccc2c(c1)CN(Cc1ccc(OC)cc1OC)CCO2 (stereo not drawn),1.2%,.,-10.2%,.,.,.,.
CN(C)c1ccc(/C=C2\CCc3cc(N)ccc32)cc1,-5.0%,.,-17.3%,.,.,.,.
Cc1nc(NC(=O)c2ccc(OCC(C)C)cc2)sc1Cc1ccc2c(c1)OCO2,-28.3%,0.0%,i,-57.6%,-1.5%,2.6%,.
CCN(CC)C(=O)c1cccc(NC(=O)C2=COCCO2)c1,.,3.2%,.,-4.3%,2.24µM*,2.9%,i
SMILES,Vaccinia Venus,AMA1 RON2 block,Vaccinia mCherry,AmpC no deterg,SARS PLpro yeast-1,AmpC inh detg,SARS PLpro yeast-2
COc1cc([N+](=O)[O-])cc(/C=N/NC(=O)C(C)Nc2cccc3ccccc23)c1O (stereo not drawn),-21.7%,12.6%,-13.7%,-38.3%,10µM*,-10.4%,?
CNC(=O)c1cnc2sc(N3CCCCCC3)nn2c1=O,-2.3%[7.34 µM],.,-11.6%[7.34 µM],.,.,2.6%,.
Cc1ccc(CNC(=O)COC(=O)c2ccc(S(=O)(=O)N3CCCCCC3)cc2)cc1,-11.5%,0.5%,-8.1%,-6.4%,1.0%,0.0%,.
COC(=O)C1(S(=O)(=O)c2cc(Br)cc3c2N(C(C)=O)CC3)CC1,-22.5%,10.5%,.,3.3%,?,-8.8%,i
O=C(N/N=C\c1cccc([N+](=O)[O-])c1O)C1COc2ccccc2O1 (stereo not drawn),-20.3%,-7.5%,i,-24.4%,12.6µM*,5.7%,i
Nc1c(Cl)ncnc1N/N=C/c1ccc2ccccc2n1,?,-12.1%,2.82µM*,-18.9%,.,4.3%,i
Cc1onc(-c2ccccc2)c1C(=O)NC(=S)NNC(=O)c1ccccc1O,?,8.7%,?,-34.3%,4.47µM*,-11.9%,i
Cc1ccc(C2c3c(-c4cc(C)ccc4O)n[nH]c3C(=O)N2Cc2ccco2)cc1 (stereo not drawn),?,.,-12.5%,.,.,-6.0%,.
CC(=O)N1CCc2cc(Br)cc(S(=O)(=O)CCC(=O)N3CCN(c4ccc(F)cc4)CC3)c21,-8.9%,.,-6.7%,.,.,-8.0%,.
O=C(NCCc1ccc(Cl)cc1)/C(=C/c1cccnc1)NC(=O)c1ccccc1,.,-6.2%,.,2.8%,15.8µM*,-5.6%,i
Cn1c(N)c(C(=O)COC(=O)CCc2c[nH]c3ccccc23)c(=O)n(C)c1=O,16.9%,-5.2%,.,-9.0%,3.55µM*,?,i
COC(=O)c1c(NS(=O)(=O)c2ccc(C)cc2)sc2c1CCC(C)C2 (stereo not drawn),-11.0%,-6.9%,-10.7%,-19.6%,?,?,+
Cc1c(C(=O)NCCCc2ccncc2)cnn1-c1ncc2c(n1)-c1ccccc1CC2,?,.,-1.8%,.,.,.,.
Nc1ccc(N=Nc2ccccc2)c2ccccc12,-12.5%,-25.5%,-0.8%,-27.6%,-2.2%,5.9%,.
Nc1ncnc2c1ncn2C1OC(CO)C(O)C1O (stereo not drawn),6.4%,-1.7%,-5.8%,-16.0%,-5.4%,?,.
